Only some compounds are listed: those with a hit (about 3.5% of all), similar ones and a draw of the others.
mHTT CaM bind = mHTT-calmodulin interaction abrogation; AlphaScreen His-mHTT/GST-CaM binding, luminescence; P42858; inhibition, % at 15 µM; 3.6% of 190,000 active;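 note: 0% = both proteins with DMSO and 100% = one protein alone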
Pf apPOL inh = Pf-apPOL DNA polymerase inhibition; Recombinant Pf-apPOL, molecular beacon fluorescence, 1.5 h; inhibition, % at 10 µM; 0.25% of 210,000 active
Active calls of the source: *; · = no result given. Cut-off read from the data, not from the text of the source: active = inhibition above about 50%; inactive = the rest.

SMILES | mHTT CaM bind | Pf apPOL inh
Cc1ccc([N+](=O)[O-])cc1-c1ccc(/C=C(\C#N)c2nn(-c3ccccc3)c(N)c2C#N)o1 | 10 | 3
CNC(=O)N1CCCC(c2cccc(C(=O)NCc3ccc(F)cc3)c2)C1 (stereo not given) | -2 | 1
O=C(c1ccc(F)cc1)N1CCCC(C(=O)N2CCCCCC2)C1 (stereo not given) | -4 | 1
O=[N+]([O-])c1cc(CN2CCCCC2)c2cccnc2c1O | 100* | 0
CCc1sc(C2C(C#N)=C(N)SC(N)=C2C#N)cc1Br | 41 | ·
O=C(Cn1ccc2ccccc21)Nc1nc(-c2cccnc2)cs1 | -10 | 1
COc1cc(C2C(C#N)=C(N)Oc3n[nH]c(C(F)(F)F)c32)cc(OC)c1OC (stereo not given) | 7 | 0
N=C1S/C(=C\c2ccc(-c3cccc(Cl)c3)o2)C(=O)N1c1nccs1 | 57* | -9
Brc1ccc(C2C=C(c3cccs3)Nc3ncnn32)cc1 (stereo not given) | 17 | -3
CCCCNC(=O)CCc1nc2ccccc2n(Cc2c(F)cccc2Cl)c1=O | 23 | -7
CCn1ccc2c(ccn2CC(=O)Nc2ccc(Br)cc2)c1=O | 1 | -1
O=C(CSc1cccs1)Nc1nccs1 | -1 | ·
O=C(c1cc(F)ccc1F)N1CCC(n2nc(-c3ccsc3)ccc2=O)CC1 | 98* | 0
CCC(C)(C(=O)NC1CCCCC1)N(CC1CCCO1)C(=O)Cc1c[nH]c2ccccc12 (stereo not given) | 58* | -2
Cc1c(C(=O)Nc2cccc(-c3nc4ccccc4o3)c2)cccc1[N+](=O)[O-] | 10 | -13
COc1ccc(NC(=O)Nc2cccc(C)n2)cc1 | -6 | 4
Cc1ccccc1-c1ccc(N2CCC(C(=O)NCc3ccco3)CC2)nn1 | -1 | -5
CC/C(C)=C1\C(=O)NN(c2ccc(Br)cc2)C1=O | 74* | -1
O=[N+]([O-])c1cc(Cl)c2cccnc2c1O | 100* | -1
CC1=C(C#N)C(=O)NC(=O)/C1=C\c1ccc(-c2cc([N+](=O)[O-])ccc2Cl)o1 | 1 | 12
CN(C)c1ccc(CNC(=O)C2CCN(c3cncnc3N3CCCC3)CC2)cc1 | 33 | 0
CCOc1ccc(C(=O)Nc2ccc(-n3nncc3-c3ccccc3)cc2)cc1OCC | 20 | -3
Oc1ccc(COCc2ccccc2)c2cccnc12 | 99* | -4
OC(C#Cc1ccccc1)C#CC(O)(c1ccccc1)c1ccccc1 (stereo not given) | 98* | 4
CCCCOc1ccccc1/C=C1\C(=O)Nc2ccc(Br)cc21 | 62* | 3
SMILES | mHTT CaM bind | Pf apPOL inh
CC(C)(C)c1nc(N)nc(NNS(=O)(=O)c2ccccc2C(F)(F)F)n1 | · | 0
Cc1cccc(NC(=O)CN2CCC3(CC2)N=C(c2ccc(F)cc2)C(=O)N3)c1 | -8 | -1
Cc1c(Cl)c(C(F)(F)F)nn1CC(=O)Nc1ccc(Cl)c(Cl)c1 | 100* | -1
CC1(C)CC(=O)C2=C(C1)N=C1c3ccccc3C(=O)C1C2c1ccc(F)cc1 (stereo not given) | 62* | -2
COc1ccc(NC(=O)COc2ccc([N+](=O)[O-])cc2)c(OC)c1 | -2 | -8
COc1ccc(C(C)NC(=O)c2cn3ccc(C)cc3n2)cc1 (stereo not given) | -1 | -2
CC(NC(=O)c1nnn(-c2ccccc2)c1N)c1ccccc1 (stereo not given) | 0 | -2
Cc1ccc(C)c2sc(N(C)CC(=O)NCCSc3nncn3C)nc12 | -13 | -6
CCN1CCC2(CC1)N=C(c1ccc(C)cc1)CC(c1cc(Br)ccc1O)N2 (stereo not given) | 65* | -2
Cn1c(=O)c(-c2ccc(C(=O)Nc3ccc(F)cc3)cc2)nc2cccnc21 | 1 | -2
Cc1ccc(N=Cc2cc(C)c(C)cc2O)c(O)c1 | 53* | 8
COc1cc(OC)c(OC)cc1/C=C1\NC(=O)N(Cc2ccc(Cl)cc2)C1=O | -1 | -9
c1nc(N2CCNCC2)c2sc3nc(N4CCOCC4)c4c(c3c2n1)CCCC4 | 14 | -10
O=C(CCc1nc(-c2ccccn2)no1)NCc1ccc2c(c1)OCO2 | · | 0
COc1ccc(C(=O)Nc2nnc(C3CC(=O)N(c4ccc(Cl)cc4)C3)o2)cc1OC (stereo not given) | 76* | -3
N#CC1=C(N)C(C#N)(C#N)C(c2ccc(O)cc2)C2CCCC=C12 (stereo not given) | -3 | -4
COc1ccc(NC(=O)Nc2cc(C)ccn2)cc1 | -3 | -4
CCN(CC)c1ccc(N)c(C)c1 | 58* | -9
Cc1ccc(Cl)cc1N1CCN(C(=O)c2noc3c2CCCC3)CC1 | 96* | -3
COc1ccc(-c2cc(-c3cc(OC)ccc3O)[nH]n2)cc1 | 72* | -3
CC(C)CC1C(=O)N(Cc2cn(CCC3OCCCO3)nn2)CCS(=O)(=O)N1Cc1ccc(-c2ccc(Cl)nc2)cc1 (stereo not given) | 29 | -23
Cc1cccc2sc(N(CCCN(C)C)C(=O)c3ccccc3Br)nc12 | 96* | -4
O=C(O)c1cccc2c1NC(c1cccc(Br)c1)C1CC=CC21 (stereo not given) | 92* | 3
COc1ccc(NC(=O)N2CC3CC(NS(C)(=O)=O)C2C3)cc1 (stereo not given) | -1 | -3
Fc1ccc(-c2nc3ccccc3[nH]2)cc1 | -16 | -4
SMILES | mHTT CaM bind | Pf apPOL inh
Cc1noc(C)c1CCC(=O)Nc1cccc(-c2ccc(N3CCCC3)nn2)c1 | 27 | -8
COc1ccc(C2CC(=O)C3=C(C2)Nc2ccccc2NC3c2ccccc2Br)cc1 (stereo not given) | 12 | -7
O=C1OC(c2ccccc2Br)=N/C1=C\C=C\c1ccccc1 | 45 | -6
COc1ccc(CN2CCN(C/C=C/c3ccccc3)CC2)cc1OC | 7 | -12
O=S(=O)(c1ccc2oc3ccccc3c2c1)N1CCCCc2ccccc21 | -27 | ·
Cc1cccc(NC(=O)NCc2ccc3c(c2)cc(C)n3C)c1 | 50* | -30
COc1ccc(CC(=O)Nc2c3c(nn2-c2ccc(OC)cc2)CS(=O)(=O)C3)cc1 | 1 | -6
Cc1ccc(C(=O)N2CCC(n3c(-c4ccoc4)nc4cccnc43)C2)cc1F (stereo not given) | 21 | 2
COc1ccc(-c2nc3ccc(C)cn3c2NC(=O)C2CCCC2)cc1 | 51* | -3
O=C(C1CCCO1)N1CCc2ccc(NC(=O)C3(c4ccccc4)CCOCC3)cc21 (stereo not given) | 2 | -6
O=C(c1ccc(F)cc1)N1CCCC2(CC(c3ccncc3)=CO2)C1 (stereo not given) | -13 | -5
CCS(=NS(=O)(=O)c1ccc(C)cc1)c1ccccc1 (stereo not given) | · | -3
CC(C)(C)CC(C)(C)c1ccc(OCC(O)C[N+]2(C)CCCC2)cc1 (stereo not given) | 19 | -1
FC(F)C(F)(F)C1=CC(c2ccccc2)=NCCN1 | -2 | -3
COc1ccc(C2CC(c3ccc(Cl)c(Cl)c3)Nc3nc(N)nn32)cc1OC (stereo not given) | 29 | 2
NC1(C(=O)O)CCc2cc(C(=O)O)ccc21 (stereo not given) | · | 21
COc1ccc(C(=O)N2CCC(c3nc(-c4ccc(NC(C)=O)cc4)no3)CC2)c(OC)c1 | 15 | 3
COc1ccc(S(=O)(=O)NCCc2ccc(N3CCCC3)cc2)cc1OC | 54* | 0
COc1ccc(C2/C=C\CN(CC3CC3)[C@@H](Cc3ccccc3)C(=O)N2Cc2ccc(F)cc2)cc1 (stereo not given in full) | 42 | -1
COc1ccccc1[C@H]1C(c2cccc(Cl)c2)=NN(c2ccccc2)[C@@H]1CO | 66* | -9
COc1ccc(-c2nc3c(c(=O)[nH]2)CCN(C(=O)c2ccc4nc[nH]c4c2)C3)cc1 | 6 | -1

Assay outcomes deposited in PubChem BioAssay by University of Kansas High Throughput Screening Laboratory.
